Shown are actives, neighbours in structure and some others; about 17% of the full set was active somewhere.
TGFb inhibitor – qHTS for Inhibitors of TGF-b | HepG2 CAGA-GFP TGF-b/SMAD3 reporter, GFP fluorescence, 18 h; TGF-beta stimulated, 500 pg/mL final | actives 1.2% (n = 410,000) | Potency, µM (titrated, usually from 46.1 µM), without a hit: at the top dose activity, negative = inhibition, most hits filed as inhibitors; also: % is scaled to controls: 0 for no effect and ±100 for the full control effect; nearly all actives have a fitted effect of over 65% in size
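HEPG2 CAGA-GFP, 1000 cells/well; 2 h settle, 37 C; cpd via pin tool; TGF-b 500 pg/mL final; 18 h, 37 C; GFP imaging ex488/em500-530; %Activity normalised to -TGF-b and +DMSO controls; CRC fit, curve class.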
HepG2 viability – qHTS for Inhibitors of TGF-b: Cytotox Counterscreen | HepG2 CAGA-GFP viability, ATP luminescence, 18 h | Potency, µM (series often up to 46.1 µM), for the others: top-dose activity change, negative = cytotoxicity, most hits filed as cytotoxic | actives 0.76% (n = 410,000) | AID 588856, 2011
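CellTiter-Glo luminescence gave cytotoxicity after 18 hours at 37 degrees C. The cells were HepG2 CAGA-GFP in 1% FBS DMEM, stimulated with 500 pg/mL TGF-beta after compound addition. %Activity was normalised to no-cell wells (complete cell-killing) and DMSO (no toxicity), and curves were fitted and classified.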
HT1080NT lethal – qHTS for induction of synthetic lethality in tumor cells producing 2HG: qHTS for the HT-1080-NT fibrosarcoma cell line | AID 686970, 2013 | actives 1.6% (n = 360,000) | Potency, µM (top dose mostly 46.1 µM), for inactives: at the highest dose activity, negative = less viability, usual class: cytotoxic | HT-1080-NT fibrosarcoma viability, CellTiter-Glo ATP luminescence, 48 h;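 also: NT is the 2HG producing partner of a matched IDH1 knockdown line; 0% = DMSO-treated cells and -100% = media-only wells without cells; nearly all actives have a fitted effect of over 55% in size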
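750 cells/well, RPMI + 5% FBS; 2 h settle, compound pin-transfer, 48 h at 37 degrees C. CellTiter-Glo 10 min RT, luminescence. Normalized to DMSO and media-only wells.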
HT1080 IDH1KD tx – qHTS for induction of synthetic lethality in tumor cells producing 2HG: qHTS for the HT-1080-IDH1KD cell line; HT-1080 IDH1 knockdown viability, ATP luminescence, 48 h; Potency, µM (series often up to 46.1 µM), for the others: top-dose activity, negative = toxicity, hits mostly cytotoxic; actives 2% (n = 360,000);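 also: 0% = DMSO wells and -100% = cell-free medium wells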
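HT-1080-IDH1KD cells (IDH1 knocked down), 750/well in RPMI with 5% FBS, treated with compound 48 h at 37 degrees C. Viability by CellTiter-Glo luminescence, normalised to DMSO and no-cell wells; concentration-response curves classed.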
DT40 TDP1 CPT – qHTS for Inhibitors of human tyrosyl-DNA phosphodiesterase 1 (TDP1): qHTS in cells in presence of CPT; chicken DT40 Tdp1-/-;hTDP1 cells + 20 nM CPT, ATP luminescence, 48 h; Potency, µM (series often up to 46.2 µM), for inactives: at the top dose activity change, negative = growth inhibition, actives largely listed as inhibitors; actives 12% (n = 420,000); also: % is scaled to controls: 0 for no effect and ±100 for the full control effect; nearly all actives have a fitted effect of over 55% in size
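Chicken DT40 Tdp1-/- cells complemented with human TDP1, 400 cells/well, exposed to compounds plus 20 nM camptothecin for at least 48 h at 37 C; viability read as ATP content by CellTiter-Glo luminescence.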
TDP1 cell noCPT – qHTS for Inhibitors of human tyrosyl-DNA phosphodiesterase 1 (TDP1): qHTS in cells in absence of CPT | Potency, µM (series often up to 46.2 µM), inactives show top-dose activity change, negative = growth inhibition, usual class: inhibitors | AID 686978, 2013 | actives 15% (n = 420,000) | DT40 Tdp1-/- hTDP1 cells, no CPT, ATP luminescence, 48 h; also: % is scaled to controls: 0 for no effect and ±100 for the full control effect; nearly all actives have a fitted effect of over 55% in size
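Luminescent ATP content (CellTiter-Glo) served as the growth readout. Knockout chicken DT40 cells expressing human TDP1 were exposed to compounds without camptothecin for a minimum 48 hr at 37 °C.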
Active calls of the source: *; ? = inconclusive; . = no result given; ! = not active in a repeat. Calls follow the shape of the dose curve; as a rule, active = well fitted curve in the direction sought with a large enough effect; inconclusive = small, poorly fitted or top-dose-only effect, or another doubt; inactive = no such curve, though single readings can be large; an effect the other way counts as inactive or inconclusive. Potency is read from the fitted curve at half-maximal effect.

SMILES	TGFb inhibitor	HepG2 viability	HT1080NT lethal	HT1080 IDH1KD tx	DT40 TDP1 CPT	TDP1 cell noCPT
COc1cc(OC)c(N2CC(C(=O)Nc3cccc(C(=O)NC4CC4)c3)CC2=O)cc1Cl (stereo not drawn)	13%	1%	4%	0%	13%	?
CC(C)N1C/C(=C/c2cccnc2)C(=O)/C(=C/c2cccnc2)C1	7.1µM*	-28%	6.5µM*	5.8µM*	1.6µM*	1.6µM*
COC(=O)c1ccc(OCCOCCOc2cccc3ccc(C)nc23)cc1	-2%	-13%	-5%	-1%	?	23µM*
Cc1cc(N/N=C/c2c(O)ccc3ccccc23)nc(-c2ccccc2O)n1	0%	-20%	?	?	8.2µM*	2.6µM*
COc1ccc2c(CNCc3ccc(Cl)cc3)c(C(=O)O)n(Cc3ccccc3C)c2c1	6%	-26%	.	.	2.3µM*	1.2µM*
CC1CC1C(=O)N(C)CC(=O)Nc1ccc(Cl)c(C(F)(F)F)c1 (stereo not drawn)	-3%	3%	9%	3%	?	?
N#Cc1nc(-c2ccc(F)cc2)oc1N1CCCCC1	0%	-9%	?	1%	?	-4%
O=c1oc(C2(O)CCCCC2)cc2ccc(-c3ccc4[nH]ccc4c3)cc12	-11%	-18%	-6%	-18%	12µM*	?
CCN(CC)S(=O)(=O)c1ccc2c(c1)nc(CCC(=O)OCC(=O)Nc1cc(Cl)cc(Cl)c1)n2C	12%	4%	-3%	2%	0%	-18%
Cc1cnc(NC(=O)COc2cccc3c2OC(C)(C)C3)s1	-5%	-25%	-11%	6.5µM*	?	?
CCC(=O)Nc1cc(C(=O)O)ccc1Sc1ccc(Cl)cc1	4%	-3%	1%	3%	1%	-4%
Cc1sc2nc(C(C)Nc3ccccc3N3CCOCC3)[nH]c(=O)c2c1C (stereo not drawn)	?	4%	-4%	-14%	?	15µM*
COc1ccc(C(=O)NC(=S)NNC(=O)c2ccccc2C)cc1	-10%	-3%	?	?	?	?
CCc1ccc(C2NC(=S)NC3=C2C(=O)CCC3)cc1 (stereo not drawn)	-3%	-3%	-5%	-11%	-5%	-19%
COC(=O)c1ccc(-n2nnc(-c3nc(-c4ccc5c(c4)OCO5)no3)c2C)cc1	4%	-3%	.	.	-30%	2%
COCc1ccc(C(=O)N2CCC(CCC(=O)Nc3cccc(C)c3)CC2)s1	5%	-2%	1%	5%	-4%	0%
COc1cc(OC)c(NC(=O)Nc2ccccc2OCc2cc(=O)n3cc(C)ccc3n2)cc1Cl	3%	5%	.	.	8.2µM*	9.2µM*
COc1cccc(-c2nnc(SCC(=O)N3CC(C)CC(C)C3)o2)c1 (stereo not drawn)	-1%	-24%	2%	-1%	?	21µM*
O=C(Cc1ccccc1)NC1(Cc2ccc(O)cc2)CCCCC1	17%	-5%	-1%	-8%	-25%	-26%
COC(=O)C1=CN(c2ccc(OC)cc2OC)C(N)=C(C#N)C1c1cccc([N+](=O)[O-])c1 (stereo not drawn)	.	.	?	?	0.37µM*	0.33µM*
CCNC(=S)Nc1ccc2c(c1)c(=O)n(C)n2-c1ccc(C(C)(C)C)cc1	?	-7%	-27%	?	26µM*	?
Cc1ccc(C2(c3noc(CN4CCC(c5ccncc5)CC4)n3)CCCC2)cc1	?	-16%	?	?	13µM*	18µM*
CC1CCc2c(sc(NC(=O)C3c4ccccc4Oc4ccccc43)c2C(=O)OC(C)C)C1 (stereo not drawn)	12%	1%	.	.	-2%	0%
O=C(c1ccc(OCCN2CCCCC2)cc1)c1c(-c2ccc(O)cc2)sc2cc(O)ccc12	?	14µM*!	21µM*	21µM*	?	17µM*
COc1ccc(/C=C/C(=O)NC(=S)Nc2ccc(C(=O)O)cc2)cc1	2%	-1%	0%	4%	-12%	3%
SMILES	TGFb inhibitor	HepG2 viability	HT1080NT lethal	HT1080 IDH1KD tx	DT40 TDP1 CPT	TDP1 cell noCPT
COc1cc(-c2noc(-c3ccc(NCc4ccco4)c([N+](=O)[O-])c3)n2)cc(OC)c1OC	?	0%	.	.	12µM*	7.3µM*
O=C(/C=C/c1ccccc1Cl)N1CCCN(C(=O)/C=C/c2ccccc2Cl)CC1	-1%	-25%	-7%	-8%	18µM*	21µM*
COC(=O)CNC(c1ccccc1)c1cc(Br)ccc1NC(=O)c1cc(OC)c(OC)c(OC)c1 (stereo not drawn)	37%	-8%	.	.	16µM*	7.3µM*
CC(=O)N1CCc2cc(S(=O)(=O)CCC(=O)N3CCc4ccccc4C3)ccc21	?	-13%	-4%	-3%	?	-21%
COc1ccccc1Nc1nc(-c2sc(NC(=O)CC(C)C)nc2C)cs1	-13%	-14%	?	-27%	?	?
CC(C)CN=c1cc(-c2ccccc2)oc2ccc(Cl)cc12	?	-19%	?	?	?	?
O=C(O)c1cccc(Nc2ccc3nonc3c2[N+](=O)[O-])c1	2%	-57%	1%	0%	-4%	15%
COc1ccc(C2/C=C\CN(C(=O)c3ccccc3)C(C)C(=O)N2Cc2ccc(F)cc2)cc1 (stereo not drawn)	-25%	-14%	.	.	.	.
Cc1nc(-c2ccccc2)sc1-c1ccc(SCC(=O)Nc2ccc(F)cc2F)nn1	28%	6%	.	.	-28%	?
O=C(NC1CCCCC1)C(c1ccncc1)N(C(=O)c1csnn1)c1cccc(F)c1 (stereo not drawn)	4%	4%	-8%	-3%	13%	3%
CCOc1ccccc1-c1noc(CCCC(=O)Nc2cccc(C(F)(F)F)c2)n1	?	-35%	.	.	18µM*	18µM*
Clc1ccc(CNc2cc(-c3ccccc3)nc3nncn23)cc1	?	-27%	.	.	16µM*	13µM*
CC1(C)[C@@H](O)CC[C@]2(C)[C@H]3C(=O)C=C4[C@@H]5C[C@@](C)(C(=O)O)CC[C@]5(C)CC[C@@]4(C)[C@]3(C)CC[C@@H]12	-8%	-15%	9%	0%	7.5µM*!	2.4µM*!

Source: PubChem BioAssay
